Records with an inconclusive call do not appear. Activity calls are given as the source filed them. How the source made its calls, unless noted: active means hit-call score of the fitted dose curve at least 0.9, where 1 is the maximum; inactive means score below 0.9.
Experiments:
[1] = biological target: Aryl hydrocarbon receptor (Homo sapiens) (UniProt P35869); test: ATG_Ahr_CIS: Attagene CIS-FACTORIAL HepG2 Assay for human Aryl Hydrocarbon Receptor (Ahr) (AID 2282930); details: HepG2 AhR cis-factorial reporter transcription; actives raise or lower the signal
Aryl hydrocarbon receptor (Homo sapiens), sequence (P35869 whole entry, looked up): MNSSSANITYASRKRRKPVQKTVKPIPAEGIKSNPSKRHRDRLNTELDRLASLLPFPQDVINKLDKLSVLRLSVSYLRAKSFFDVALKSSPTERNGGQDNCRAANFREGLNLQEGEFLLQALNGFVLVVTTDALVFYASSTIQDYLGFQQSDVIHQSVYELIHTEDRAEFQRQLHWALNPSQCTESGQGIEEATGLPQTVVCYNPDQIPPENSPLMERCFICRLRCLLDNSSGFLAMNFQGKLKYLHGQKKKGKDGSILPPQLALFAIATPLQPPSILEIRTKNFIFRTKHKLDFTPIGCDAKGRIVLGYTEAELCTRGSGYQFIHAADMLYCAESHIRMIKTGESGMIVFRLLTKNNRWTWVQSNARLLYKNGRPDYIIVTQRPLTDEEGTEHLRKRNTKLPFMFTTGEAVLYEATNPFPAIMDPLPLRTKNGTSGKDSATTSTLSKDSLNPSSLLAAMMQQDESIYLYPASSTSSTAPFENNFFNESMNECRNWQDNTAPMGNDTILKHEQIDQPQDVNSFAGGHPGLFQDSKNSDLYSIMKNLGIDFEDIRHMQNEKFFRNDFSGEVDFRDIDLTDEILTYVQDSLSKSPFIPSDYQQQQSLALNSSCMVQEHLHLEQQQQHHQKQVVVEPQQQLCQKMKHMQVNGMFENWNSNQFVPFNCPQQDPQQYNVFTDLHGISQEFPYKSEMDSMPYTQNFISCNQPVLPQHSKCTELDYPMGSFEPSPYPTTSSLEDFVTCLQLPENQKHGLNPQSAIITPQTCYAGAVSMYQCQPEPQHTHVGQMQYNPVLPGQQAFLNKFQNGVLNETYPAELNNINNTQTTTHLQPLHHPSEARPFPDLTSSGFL
In short: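 HepG2, transient MRTU (cis) transfection, 24 h exposure. RNA → cDNA → PCR → 6-FAM primer extension → HpaI 2 h 37 C → CE. Fit: bidirectional, DMSO baseline.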

[2] = ATG_AP_1_CIS: Attagene CIS-FACTORIAL HepG2 Assay for human Activator Protein 1 (AP-1) (AID 2282931); details: HepG2 Attagene cis-factorial AP-1 reporter mRNA; actives raise or lower the signal
In short: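 Multiplexed HepG2 reporter assay, 24 h dosing. mRNA induction detected by RT-PCR plus capillary electrophoresis. Activity fitted in both directions against DMSO.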

[3] = ATG_GLI_CIS: Attagene CIS-FACTORIAL HepG2 Assay for human Zinc Finger Protein GLI1 (AID 2282945); details: HepG2, Attagene cis-factorial reporter mRNA, GLI element; actives raise or lower the signal
In short: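 Bidirectional curve fits relative to DMSO, using reporter mRNA levels from RT-PCR plus capillary electrophoresis. Cells were HepG2 transiently carrying cis-regulated reporter constructs, harvested 24 h after dosing.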

[4] = ATG_RORE_CIS: Attagene CIS-FACTORIAL HepG2 Assay for human RAR-related Orphan Receptor Element (RORE) (AID 2282959); details: HepG2 Attagene cis-factorial RORE reporter, mRNA; actives raise or lower the signal
In short: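 Endogenous factor activity at a cis response element is read as reporter transcript levels in HepG2 cells, 24 h post-dose. Transcripts are quantified by RT-PCR with capillary electrophoresis, and data fitted in both directions against DMSO.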

[5] = ATG_TAL_CIS: Attagene CIS-FACTORIAL HepG2 Assay for human TAL Basal Promoter (AID 2282966); details: HepG2 Attagene cis-factorial TAL promoter reporter; actives raise or lower the signal;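 further: background control endpoint measuring basal TAL promoter reporter mRNA not a specific factor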
In short: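 Fluorescence of labelled reporter cDNA fragments, resolved by capillary electrophoresis, gave the readout. Human HepG2 liver cells carried transiently transfected cis-element reporter units and were treated for 24 hours; activity was fitted bidirectionally against DMSO.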

[6] = ATG_VDRE_CIS: Attagene CIS-FACTORIAL HepG2 Assay for human Vitamin D Receptor Element (VDRE) (AID 2282968); details: HepG2 VDRE cis-reporter transcription, actives raise or lower the signal
In short: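 In transiently transfected HepG2 liver cells, gain or loss of reporter mRNA after 24 h exposure is scored relative to DMSO, using fluorescence detection by capillary electrophoresis of RT-PCR products.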

[7] = biological target: X-box-binding protein 1 (Homo sapiens) (UniProt P17861); test: ATG_Xbp1_CIS: Attagene CIS-FACTORIAL HepG2 Assay for human X-box Binding Protein 1 (XBP1) (AID 2282972); details: HepG2 XBP1 cis-element reporter, Attagene multiplex; actives raise or lower the signal
X-box-binding protein 1 (Homo sapiens), sequence (P17861 whole entry, looked up, the tested form may be a part): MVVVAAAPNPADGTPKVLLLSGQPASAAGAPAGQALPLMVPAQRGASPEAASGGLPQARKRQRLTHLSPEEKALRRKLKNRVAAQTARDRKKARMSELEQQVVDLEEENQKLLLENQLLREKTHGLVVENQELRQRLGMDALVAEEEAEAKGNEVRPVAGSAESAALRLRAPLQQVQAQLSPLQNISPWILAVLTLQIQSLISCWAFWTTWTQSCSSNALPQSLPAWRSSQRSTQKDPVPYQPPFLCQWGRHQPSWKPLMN
In short: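 Fluorescence-labelled cDNA fragments from reporter transcripts, separated by capillary electrophoresis, give the signal. Source: HepG2 cells transfected with promoter-driven reporter units, harvested 24 h post-dose. DMSO served as reference for bidirectional curve fitting.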

[8] = ATG_M_32_TRANS: Attagene TRANS-FACTORIAL HepG2 Assay for M32 Transcription Factor (Internal Marker) (AID 2282984; active means hit-call score of the fitted dose curve at least 0.9, where 1 is the maximum;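 further: transcript level of a background control reporter unit measured by RT-PCR and capillary electrophoresis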); details: HepG2 Attagene TRANS M32 internal marker reporter
In short: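 Using transiently transfected HepG2 cells exposed to test chemicals for 24 h, reporter transcripts are converted to labelled cDNA fragments and quantified by capillary electrophoresis. DMSO defines the activity baseline.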

[9] = ATG_NFI_CIS: Attagene CIS-FACTORIAL HepG2 Assay for human Nuclear Factor I (NFI) (AID 2282989); details: HepG2 cis-regulatory reporter, NFI response element transcription; actives raise or lower the signal
In short: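 After transient transfection of HepG2 with cis-promoter reporter constructs and 24 h dosing, RNA is reverse-transcribed, amplified, 6-FAM end-labelled and HpaI-digested before capillary analysis. Bidirectional curve fitting against DMSO.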

[10] = biological target: Myc proto-oncogene protein (Homo sapiens) (UniProt P01106); test: ATG_Myc_CIS: Attagene CIS-FACTORIAL HepG2 Assay for human Myelocytomatosis (Myc) Proto-Oncogene Transcription Factor (AID 2282990); details: HepG2, Attagene cis-reporter transcription factor activity; actives raise or lower the signal
Myc proto-oncogene protein (Homo sapiens), sequence (P01106 whole entry, looked up): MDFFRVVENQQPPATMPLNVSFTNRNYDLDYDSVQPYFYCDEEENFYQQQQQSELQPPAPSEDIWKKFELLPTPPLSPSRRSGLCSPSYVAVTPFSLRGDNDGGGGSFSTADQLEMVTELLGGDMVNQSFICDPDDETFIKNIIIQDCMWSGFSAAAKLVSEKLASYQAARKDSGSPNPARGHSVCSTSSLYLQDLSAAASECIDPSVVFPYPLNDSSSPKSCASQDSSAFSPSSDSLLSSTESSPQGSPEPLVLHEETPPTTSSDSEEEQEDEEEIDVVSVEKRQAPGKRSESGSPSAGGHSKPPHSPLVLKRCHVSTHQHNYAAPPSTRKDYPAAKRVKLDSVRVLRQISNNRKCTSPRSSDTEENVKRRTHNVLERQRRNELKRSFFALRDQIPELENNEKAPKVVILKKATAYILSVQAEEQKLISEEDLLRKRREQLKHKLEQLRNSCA
In short: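 Cells of the HepG2 human liver line bear multiple cis-driven reporter transcription units. Reporter mRNA after 24 h exposure is reverse-transcribed, amplified, labelled and resolved by capillary electrophoresis, with gain- or loss-of-signal fitting relative to DMSO.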

[11] = ATG_NF_kB_CIS: Attagene CIS-FACTORIAL HepG2 Assay for human Nuclear Factor Kappa B (NF-kB) (AID 2282991); details: HepG2 Attagene cis-factorial NF-kB reporter mRNA; actives raise or lower the signal
In short: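 Measures mRNA induction of an NF-kB-responsive cis-element reporter in HepG2 cells transfected with multiple reporter units, sampled 24 h post-dosing; quantified by fluorescence after RT-PCR and capillary electrophoresis, fitted for activation or inhibition against DMSO.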

[12] = ATG_NRF2_ARE_CIS: Attagene CIS-FACTORIAL HepG2 Assay for human Nuclear Factor Erythroid 2 Related Factor 2 (NFR2) response to Antioxidant Response Elements (ARE) (AID 2282992); details: HepG2 Attagene ARE/NRF2 reporter, transcription factor activity; actives raise or lower the signal
In short: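 Multiplexed reporter mRNA profiling in HepG2 after a 24 h chemical exposure. Curves fitted in both directions relative to DMSO negative control.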

[13] = ATG_Oct_MLP_CIS: Attagene CIS-FACTORIAL HepG2 Assay for human Octamer-Binding Transcription Factor (Oct) (AID 2282993); details: HepG2 Attagene cis-factorial Oct reporter, mRNA; actives raise or lower the signal
In short: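 Cells of the HepG2 line express promoter-controlled reporter sequences whose mRNA levels, after 24 h treatment, are measured by RT-PCR and capillary electrophoresis. Increases and decreases are scored relative to DMSO.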

[14] = biological target: Cellular tumor antigen p53 (Homo sapiens) (UniProt P04637); test: ATG_p53_CIS: Attagene CIS-FACTORIAL HepG2 Assay for human p53 Transcription Factor (AID 2282994); details: HepG2 p53 cis-element reporter, Attagene mRNA; actives raise or lower the signal
Cellular tumor antigen p53 (Homo sapiens), sequence (P04637 whole entry, looked up): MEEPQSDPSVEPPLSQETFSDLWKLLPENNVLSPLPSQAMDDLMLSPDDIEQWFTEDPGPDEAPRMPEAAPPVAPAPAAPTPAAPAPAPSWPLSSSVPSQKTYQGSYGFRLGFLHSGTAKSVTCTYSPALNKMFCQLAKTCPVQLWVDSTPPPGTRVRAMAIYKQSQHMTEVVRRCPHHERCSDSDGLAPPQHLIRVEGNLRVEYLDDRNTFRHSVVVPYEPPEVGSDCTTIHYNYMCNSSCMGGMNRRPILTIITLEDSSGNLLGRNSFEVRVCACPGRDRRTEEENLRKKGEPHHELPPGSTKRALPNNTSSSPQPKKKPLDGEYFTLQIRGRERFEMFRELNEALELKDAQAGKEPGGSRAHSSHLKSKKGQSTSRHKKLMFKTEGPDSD
In short: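 Multiplexed reporter mRNA assay in human HepG2 liver cells; cis-regulated units report endogenous factor activity. Values come from bidirectional curve fitting against DMSO negative control after 24 h treatment.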

[15] = biological target: Peroxisome proliferator-activated receptor gamma (Homo sapiens) (UniProt P37231); test: ATG_PPARg_TRANS: Attagene TRANS-FACTORIAL HepG2 Assay for human Peroxisome Proliferator-activated Receptor-gamma (PPARg) (AID 2283007; active means hit-call score of the fitted dose curve at least 0.9, where 1 is the maximum)
Peroxisome proliferator-activated receptor gamma (Homo sapiens), sequence (P37231 whole entry, looked up, the tested form may be a part): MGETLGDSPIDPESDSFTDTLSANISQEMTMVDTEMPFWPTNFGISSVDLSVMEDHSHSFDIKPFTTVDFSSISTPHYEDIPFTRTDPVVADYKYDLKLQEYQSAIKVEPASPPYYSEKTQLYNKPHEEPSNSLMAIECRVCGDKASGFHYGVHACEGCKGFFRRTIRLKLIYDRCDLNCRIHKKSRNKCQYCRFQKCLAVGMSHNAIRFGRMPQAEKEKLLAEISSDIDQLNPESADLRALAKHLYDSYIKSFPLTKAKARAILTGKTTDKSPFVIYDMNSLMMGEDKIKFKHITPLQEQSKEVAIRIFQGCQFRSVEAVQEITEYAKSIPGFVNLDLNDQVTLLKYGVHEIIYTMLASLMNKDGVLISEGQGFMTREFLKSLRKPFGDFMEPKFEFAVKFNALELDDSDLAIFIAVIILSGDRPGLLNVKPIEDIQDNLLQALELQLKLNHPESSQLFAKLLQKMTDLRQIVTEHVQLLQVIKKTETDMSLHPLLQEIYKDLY
In short: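 Gain-of-signal endpoint relative to DMSO, derived from reporter mRNA levels quantified by RT-PCR and capillary electrophoresis. Cells were HepG2 transiently expressing a chimeric NR-Gal4 construct with GAL4-UAS reporters, exposed to chemicals for 24 h.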

[16] = biological target: Nuclear receptor subfamily 1 group I member 2 (Homo sapiens) (UniProt O75469); test: ATG_PXR_TRANS: Attagene TRANS-FACTORIAL HepG2 Assay for human Pregnane X Receptor (PXR) (AID 2283008; active means hit-call score of the fitted dose curve at least 0.9, where 1 is the maximum)
Nuclear receptor subfamily 1 group I member 2 (Homo sapiens), sequence (O75469 whole entry, looked up, the tested form may be a part): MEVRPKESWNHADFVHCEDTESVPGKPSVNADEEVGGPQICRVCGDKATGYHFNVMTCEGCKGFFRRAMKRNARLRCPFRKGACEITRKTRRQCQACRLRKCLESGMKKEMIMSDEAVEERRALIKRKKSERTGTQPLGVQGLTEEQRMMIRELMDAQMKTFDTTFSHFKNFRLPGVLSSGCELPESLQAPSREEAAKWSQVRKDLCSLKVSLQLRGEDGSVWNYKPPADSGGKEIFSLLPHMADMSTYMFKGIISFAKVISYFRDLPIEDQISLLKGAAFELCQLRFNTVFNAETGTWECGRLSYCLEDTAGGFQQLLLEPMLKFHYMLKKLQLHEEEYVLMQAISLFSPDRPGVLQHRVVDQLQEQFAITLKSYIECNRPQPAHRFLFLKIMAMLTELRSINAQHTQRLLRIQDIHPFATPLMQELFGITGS
In short: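 Measures mRNA induction of a GAL4-UAS-driven reporter in human HepG2 cells transiently expressing PXR fused to Gal4, following 24 h treatment. DMSO served as negative control and baseline.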

[17] = ATG_BRE_CIS: Attagene CIS-FACTORIAL HepG2 Assay for human Bone Morphogenetic Protein (BMP) Response Element (BRE) (AID 2282933); details: HepG2 BMP response element reporter, Attagene transcription factor profiling; actives raise or lower the signal
In short: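 Gain- or loss-of-signal was derived by bidirectional fitting against DMSO controls. The signal came from reporter mRNA, measured by RT-PCR and capillary electrophoresis, in HepG2 cells transiently carrying multiple reporter units and dosed for 24 h.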

[18] = ATG_TGFb_CIS: Attagene CIS-FACTORIAL HepG2 Assay for human Transforming Growth Factor (TGF) (AID 2282967); details: HepG2 Attagene CIS TGFb reporter, mRNA transcription; actives raise or lower the signal
In short: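 Transcript-level reporter readout: HepG2 transfectants, 24 h exposure, RNA to cDNA, reporter-specific PCR, fluorescent primer extension, capillary sizing against ROX standards. Gain- or loss-of-signal relative to DMSO.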

[19] = ATG_XTT_Cytotoxicity: Cytotoxicity Assessment in the Attagene TRANS-FACTORIAL HepG2 Assay (AID 2283584; active means hit-call score of the fitted dose curve at least 0.9, where 1 is the maximum;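 on AC50: cells exposed to compound for 24 h before reading; active means loss of viability signal versus DMSO baseline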)
In short: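 Cells: human HepG2, transiently transfected with MRTU reporter constructs. Exposure 24 h. Readout: XTT, cell number. Baseline/neg ctrl DMSO; loss-of-signal scored.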

[20] = biological target: Paired box protein Pax-6 (Homo sapiens) (UniProt P26367); test: ATG_Pax6_CIS: Attagene CIS-FACTORIAL HepG2 Assay for human Paired Box 6 (PAX6) (AID 2282956); details: HepG2 CIS-FACTORIAL PAX6 reporter transcription, RNA readout; actives raise or lower the signal
Paired box protein Pax-6 (Homo sapiens), sequence (P26367 whole entry, looked up): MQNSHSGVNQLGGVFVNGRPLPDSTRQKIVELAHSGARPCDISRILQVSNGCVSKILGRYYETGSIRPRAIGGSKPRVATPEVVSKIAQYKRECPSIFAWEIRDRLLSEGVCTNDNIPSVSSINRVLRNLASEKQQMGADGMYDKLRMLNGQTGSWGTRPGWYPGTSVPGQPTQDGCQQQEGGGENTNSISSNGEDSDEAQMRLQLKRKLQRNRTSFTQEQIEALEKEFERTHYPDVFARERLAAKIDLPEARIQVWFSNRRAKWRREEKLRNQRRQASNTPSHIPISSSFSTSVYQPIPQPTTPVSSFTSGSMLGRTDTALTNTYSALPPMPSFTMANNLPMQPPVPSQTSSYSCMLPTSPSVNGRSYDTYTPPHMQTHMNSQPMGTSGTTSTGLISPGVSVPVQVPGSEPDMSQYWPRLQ
In short: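 Multiplexed cis-reporter HepG2 system; 24 h treatment; reporter mRNA read by RT-PCR/CE fluorescence; bidirectional fit vs DMSO.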

Measured: AC50

Cc1ccccc1CCl
not listed: [17] | [18] | [19] | [20]
inactive: all other assays above

CCCCCCCCCCCC#N
active: [2] 73.6 µM | [7] 173 µM | [9] 169 µM | [11] 131 µM | [12] 73.4 µM | [13] 141 µM | [15] 80.6 µM | [16] 19.5 µM
not listed: [3] | [20]
inactive: all other assays above

CC1OC(C)OC(C)O1 (stereo unspecified)
not listed: [6] | [20]
inactive: all other assays above

O=P1(NCCCl)OCCCN1CCCl (stereo unspecified)
not listed: [6] | [14] | [17]
inactive: all other assays above

O=[N+]([O-])O.O=[N+]([O-])O.[Cd]
inactive: [1] | [5] | [8] | [15]
active: [2] 5.97 µM | [3] 9.58 µM | [20] 1.79 µM | [7] 1.43 µM | [9] 2.18 µM | [10] 0.962 µM | [12] 4.12 µM | [13] 1.16 µM | [19] 12.3 µM

Cc1cc(C)c(C2=C(OC(=O)CC(C)(C)C)C3(CCCC3)OC2=O)c(C)c1
active: [2] 174 µM | [3] 163 µM | [7] 104 µM | [9] 145 µM | [10] 189 µM | [12] 160 µM | [13] 128 µM | [15] 4.68 µM
not listed: [6] | [14] | [20]
inactive: all other assays above

CCOP(=O)(OCC)OCC
not listed: [11] | [17]
inactive: all other assays above

CSc1nc(N=[N+]=[N-])nc(NC(C)C)n1
active: [12] 100 µM | [15] 15.4 µM | [16] 14 µM
not listed: [3]
inactive: all other assays above
